From PubChem BioAssay
PolyA inh: inhibitors of polyadenylation in S. cerevisiae; 0.02% of 300,000 active; S. cerevisiae SKY197-pL101 polyadenylation reporter, beta-gal luminescence; efflux-impaired pdr1/pdr3 knockout yeast; score 100 = 6 SD above DMSO; activity score, % at 12 µM;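 active means lowest replicate activity score at least 50, where 100 means six control SD above control mean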;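 further: yeast exposed to compound for 9 h at 30 °C; higher score means more reporter readthrough which indicates perturbed polyadenylation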
DAX1 inh-1: blocks DAX1 repression of SF-1 activated StAR promoter. HEK293T StAR-luciferase reporter, SF-1/DAX-1 repression relief. inhibition, % at 6.8 µM. 1.1% of 370,000 active. AID 652010;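 active means inhibition above the mean over all tested compounds plus 3 SD, cut at about 3.6% in these data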;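 further: higher inhibition means more luminescence from relief of DAX-1 repression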
hcDAF-12 act: activates DAF-12 receptor from parasite H. contortus; HEK293 hcDAF-12 lit1-tk-luc reporter, luminescence; 0% DMSO, 100% Δ7-dafachronic acid; activation, % at 6.8 µM; 1.4% of 370,000 active;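 active means activation above the mean of all tested compounds plus 3 SD, cut at about 5.5% in these data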
ssDAF-12 act: activates DAF-12 receptor from parasite S. stercoralis. HEK293 ssDAF-12/GRIP1 lit1-tk-luc reporter, luminescence; % of 3 µM dafachronic acid response. activation, % at 6.8 µM. 1% of 370,000 active;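 active means activation above the mean over all tested compounds plus 3 SD, cut at about 0.9% in these data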
DAX1 inh-2: inhibits human nuclear receptor DAX1. P51843. HEK293 Gal4-DAX1 luciferase reporter, luminescence. inhibition, % at 6.75 µM. 0.99% of 340,000 active. AID 504766;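 active means inhibition above the mean over all tested compounds plus 3 SD, cut at about 4.2% in these data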;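 further: inhibition shows as a rise in luminescence from relieved DAX1 repression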
hgDAF-12 ag: agonists of H. glycines DAF-12 nuclear receptor | activation, % at 6.8 µM | AID 687014 | 1.8% of 370,000 active | HEK293 GAL4-hgDAF12 UAS-luciferase reporter, agonist luminescence; normalized to butyrate control;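 active means activation above a cutoff set at the mean of all screened compounds plus 3 SD, cut at about 10% in these data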
DAX1 inh confirm: NR0B1 (human) inhibition, confirmation. shares compounds with DAX1 inh-1. HEK293T StAR-promoter luciferase reporter, SF-1/DAX-1 repression. inhibition, % at 6.8 µM. 87% of 2,400 active. AID 652134;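 active means inhibition above the average of every tested compound plus 3 SD, cut at about 3.8% in these data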;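 further: active compounds raise luminescence by relieving repression of the StAR reporter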
Target sequence (P51843 whole entry, looked up): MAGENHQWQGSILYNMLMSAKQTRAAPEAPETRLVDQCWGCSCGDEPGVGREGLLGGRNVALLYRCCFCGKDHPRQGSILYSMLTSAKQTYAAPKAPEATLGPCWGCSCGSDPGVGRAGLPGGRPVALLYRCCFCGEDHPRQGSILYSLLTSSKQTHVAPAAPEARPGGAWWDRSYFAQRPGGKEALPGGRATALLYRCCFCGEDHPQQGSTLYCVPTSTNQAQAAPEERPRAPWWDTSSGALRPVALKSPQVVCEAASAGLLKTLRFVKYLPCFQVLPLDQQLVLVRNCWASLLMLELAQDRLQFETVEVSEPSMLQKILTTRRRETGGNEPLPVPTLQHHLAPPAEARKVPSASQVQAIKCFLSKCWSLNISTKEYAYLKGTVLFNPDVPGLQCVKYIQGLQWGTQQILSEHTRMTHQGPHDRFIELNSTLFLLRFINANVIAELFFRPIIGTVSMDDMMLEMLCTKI
SF1 AF2mut Luc: nonselective inhibitor or artifact in SF-1 mutant DAX1 counter-screen | shares compounds with DAX1 inh-1 | 78% of 2,400 active | AID 652136 | HEK293 StAR-luciferase, SF-1 AF2 mutant, luminescence | inhibition, % at 6.8 µM;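 active means inhibition above the mean of all tested compounds plus 3 SD, cut at about 3% in these data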
Numbers stand for hits; – = inactive; ? = inconclusive; · = no result shown. Only some compounds are listed: those with a hit (about 4.1% of all), similar ones and a draw of the others.

SMILES	PolyA inh	DAX1 inh-1	hcDAF-12 act	ssDAF-12 act	DAX1 inh-2	hgDAF-12 ag	DAX1 inh confirm	SF1 AF2mut Luc
C/C(=N\NC(=O)c1cc2c(s1)CCC(C)C2)c1ccc[nH]1 (stereo not given)	·	6.2	–	–	–	–	7.3	4.4
C[C@H]1O[C@@H](n2c3ccc(Cl)cc3c3ccc4c5cc(Cl)ccc5[nH]c4c32)[C@H](O)[C@H](O)[C@H]1O	·	–	–	–	·	–	·	·
Cc1ccc(NC(=O)CCc2c(C)nn(-c3ccc(N4CCCCC4)nn3)c2C)cc1F	–	10	–	–	–	11	8.2	4.0
C/C(=N\NC(=O)c1cc(O)ccc1O)c1cccc(NC(=O)c2ccc(Cl)cc2)c1	–	–	–	–	–	–	·	·
COc1ccccc1OCCCC(=O)Nc1nnc(C2CCCO2)s1 (stereo not given)	–	6.1	–	–	–	–	4.2	3.7
O=C(Nc1nnc(-c2ccco2)s1)c1ccccc1	–	6.6	6.5	–	–	11	16	6.2
Cc1ccc(NC(=O)Cn2nnc(-c3ccc4c(c3)OCO4)n2)cc1F	–	–	–	–	–	–	·	·
O=C(O)c1cccc(N/N=C/c2cn(-c3ccccc3)nc2-c2cccs2)c1	–	6.4	–	–	–	–	18	9.2
OCc1cccc(-c2csc(C(O)c3ccco3)n2)c1 (stereo not given)	·	–	–	–	·	–	·	·
O=C(NN=C1CCC(=NNC(=O)c2ccccn2)CC1)c1ccccn1	·	5.7	–	–	–	17	–	–
N#C/C(=C\c1ccc(OCC(N)=O)cc1)S(=O)(=O)c1ccccc1	–	–	–	–	–	–	·	·
O=C(CCNC(=O)N1CC(=O)Nc2ccccc21)NCc1ccc(F)cc1	–	6.0	–	–	–	–	5.3	3.3
O=C(CCn1c(=S)oc2ccccc21)Nc1cccc(O)c1	–	–	–	–	–	–	·	·
Cc1ccc(-c2cc(-c3ccccc3)c(C#N)c(N)n2)o1	–	–	–	–	–	–	·	·
CN(C(=O)CSc1nnc(-c2cccs2)n1N)c1ccccc1	·	–	–	–	–	–	·	·
CC(=O)N1CCN(C(=O)c2cc3c(s2)CCCC3)CC1	·	4.6	–	–	–	–	–	–
Cn1ccc2c(-c3ccc(C(N)=O)cc3)cc3c(c21)C1CCC3O1 (stereo not given)	·	4.6	–	–	·	–	–	–
CC(=O)c1sc(NC(=O)C2COc3ccccc3O2)nc1C (stereo not given)	?	–	–	–	–	–	·	·
CN1CCN(c2ccc(-c3cccc(NC(=O)COc4ccccc4)c3)nn2)CC1	–	10	–	–	–	13	7.2	–
COc1ccccc1C(CC(=O)Nc1nccs1)c1ccco1 (stereo not given)	–	–	–	–	–	–	·	·
COc1cc(/C=N/Nc2ccc(C(F)(F)F)cn2)ccc1O	–	–	–	–	–	–	·	·
O=C(COc1ccc(Br)cc1Cl)NC(=S)Nc1ccccn1	–	4.8	–	–	5.2	–	16	3.0
O=C(Nc1cccc(F)c1)Nc1nnc([C@@H]2C[C@H](O)[C@@H](CO)O2)s1	·	–	–	–	·	–	·	·
CCc1cccc2c(C(=O)CN3C(=O)NC4(CCc5ccccc54)C3=O)c[nH]c12 (stereo not given)	–	12	–	–	–	–	5.9	–
O=C(N[C@@H]1CC[C@H]2SC[C@H](C(=O)O)N2C1=O)OCC1c2ccccc2-c2ccccc21	·	–	–	–	·	–	·	·
SMILES	PolyA inh	DAX1 inh-1	hcDAF-12 act	ssDAF-12 act	DAX1 inh-2	hgDAF-12 ag	DAX1 inh confirm	SF1 AF2mut Luc
C/C(=N\NC(=O)c1ccn(C)n1)c1ccc(NC(=O)c2cccc(F)c2)cc1	–	8.4	–	–	–	–	–	–
Clc1ccc(-c2nnc(SCc3ccon3)o2)c(Cl)c1	–	7.2	6.2	–	–	16	11	5.4
COc1cccc(N2CCc3c(C)nc4ccc(Cl)cc4c32)c1	–	–	–	–	–	–	·	·
CCC(C(=O)Nc1c(C)cccc1C)n1c(-c2cnc(C)cn2)nc2ccccc21 (stereo not given)	·	–	–	–	·	–	·	·
C/C(=N\NC(=O)c1ccoc1C)c1ccc(Br)s1	?	5.8	–	–	–	–	–	–
O=C(NCCc1ccccc1)c1nc2ncccn2n1	–	–	–	–	–	–	·	·
CCOc1ccc(NS(=O)(=O)c2ccc(C(=O)NCC3(N4CCCCC4)CCCCC3)cc2)cc1	–	4.5	–	–	–	–	11	3.5
CCOc1ncccc1C(=O)NCC(c1ccccc1)N(C)C (stereo not given)	–	5.1	–	–	–	–	8.1	4.0
COc1ccc(-n2ncc3c(N4CCC(C)CC4)ncnc32)cc1	–	6.6	6.5	–	–	10	12	4.5
O=C(Nc1cccc(O)c1)c1noc2c1CCc1ccccc1-2	–	7.0	6.3	–	–	–	16	6.3
Cc1ccc2sc(-c3ccc(NC(=O)/C=C\C(=O)O)cc3)nc2c1	–	5.3	6.2	–	–	12	9.9	6.5
Cc1cc2ccccc2n1CCNC(=O)C1CC1	–	–	–	–	–	–	·	·
O=C(c1ccc(C#Cc2ccccc2)cc1)N1CCC(O)CC1	·	4.9	–	–	·	11	7.2	4.1
O=C(N/N=C/c1ccsc1)c1ccccn1	–	5.7	6.3	–	5.0	13	4.7	–
Cc1cc(NC(=O)COC(=O)c2ccccc2Cl)no1	·	–	–	–	–	–	·	·
COCCn1c(C)cc(C(=O)COC(=O)c2ccc(Cl)c(S(N)(=O)=O)c2)c1C	–	5.5	–	–	–	–	8.7	–
C(=NNc1ccc2ccccc2n1)c1ccccn1	·	4.8	5.9	–	·	11	–	–
Cc1ccc(N(Cc2cc(=O)[nH]c3ccccc23)C(=O)C(C)C)cc1	–	–	–	–	–	–	·	·
COC(=O)c1ccc2nc(-c3cccc(N)c3)cn2c1	–	5.6	–	–	–	–	5.3	–
CCn1nnc2cc(C(=O)Nc3cc(OC)cc(OC)c3)ccc21	–	–	–	–	–	–	·	·
COc1ccccc1N(CC(O)Cn1c(C)nc2ccccc21)S(=O)(=O)c1ccccc1 (stereo not given)	–	–	–	–	–	–	·	·
